“And” between values parts separate entries of the source, which are not always exact repeats. Identical values can stand only once. Records with an inconclusive call do not appear. Where a structure was tested more than once in an assay, its records may differ in their call. The source made the active and inactive calls. Unless noted, calls come from the whole dose curve; as a rule, active = well fitted curve in the direction sought with a large enough effect in the repeat runs; inconclusive = weak or mixed curves; inactive = no such curve, though single readings can be large; an effect the other way counts as inactive or inconclusive.

The nature of experiment [1]: qHTS assay to identify small molecule agonists of the hypoxia (HIF-1) signaling pathway - cell viability counter screen (AID 1224844; calls by dose curve; note: nearly all actives have a fitted effect of over 50% in size). In short, it runs like this:
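Cytotoxicity measured by CellTiter-Glo ATP luminescence in the wells also read for beta-lactamase signal. Cells were HRE-bla ME-180 (2,000/well, 0.5% dialyzed FBS), exposed to compounds for 17 h at 37C.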

A short description of experiment [2]: qHTS assay to identify small molecule agonists of H2AX (AID 1224845; active = well fitted activation curve with a large enough effect in the signal ratio in the repeat runs, not every such curve was filed as active; the % refers to the signal ratio). An outline of the steps:
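Wild-type CHO-K1 cells plated overnight, then exposed 3 hr at 37C to compounds at 15 concentrations (0.76% DMSO). Lysed, then HTRF anti-pH2AX(S139)-cryptate/anti-H2AX-d2 detection after 24 hr at room temperature; emissions 665 and 620 nm.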
A general note: Quantitative high-throughput screening tests each substance at several concentrations.

The nature of experiment [3]: qHTS assay to identify small molecule agonists of the hypoxia (HIF-1) signaling pathway (AID 1224846; active = well fitted activation curve with a large enough effect in the signal ratio in the repeat runs, not every such curve was filed as active; the % refers to the signal ratio). In short, it runs like this: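 Compounds added to ME-180 cells carrying hypoxia-response-element beta-lactamase reporter (0.5% dialyzed FBS, 5 h preplating), 17 h at 37C; agonist activity detected by CCF4-AM B/G FRET read-out.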
A short description of experiment [4]: qHTS assay to identify small molecule agonists of H2AX - cell viability counter screen (AID 1224847; calls by dose curve; note: top concentration of the series differs between compounds; nearly all actives have a fitted effect of over 30% in size). An outline of the steps: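 Cytotoxicity counter screen in wild-type CHO-K1 cells: a 3 hr compound treatment at 37C across 15 concentrations, followed by CellTiter-Glo luminescence to gauge viable cells.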
A short description of experiment [5]: qHTS assay to identify small molecule antagonists of the estrogen related receptor (ERR) signaling pathway from Tox21 library (AID 1224848). Note: nearly all actives have a fitted effect of over 50% in size. Note: potency is the fitted concentration of half-maximal effect. An outline of the steps:
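Tox21 10K compounds in DMSO tested for ERR pathway antagonism in NTP's ERR cell line; 18 h, 37 C exposure; ONE-Glo luminescence.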

Experiment [6] can be described thus: qHTS assay to identify small molecule agonists of the estrogen related receptor (ERR) signaling pathway from Tox21 library (AID 1224849; calls by dose curve; note: nearly all actives have a fitted effect of over 15% in size). Conditions: ERR reporter cell line, ONE-Glo luciferase, 18 h. An outline of the steps:
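Luminescent agonist read-out (One-Glo, 30-minute room-temperature incubation) following 18-hour compound treatment at 37 C of the ERR cell line, which had been plated 6 hours before dosing.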

A short description of experiment [7]: qHTS RealTime-Glo MT Cell Viability Assay in HepG2 cells - 24 hour (AID 1224867). Note: nearly all actives have a fitted effect of over 50% in size. An outline of the steps:
(§1)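 HepG2 cells were seeded at 600 cells/well together with NanoLuc luciferase and a cell-permeant prosubstrate, preincubated 5 h at 37 C/5% CO2, then pin-dosed with compounds in DMSO. Nonlytic luminescence from viable cells was read at each time point.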

Experiment [8] can be described thus: qHTS RealTime-Glo MT Cell Viability Assay in HEK293 cells - 32 hour (AID 1224868). Note: top concentration of the series differs between compounds; nearly all actives have a fitted effect of over 50% in size. In short, it runs like this: (§2)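 HEK293 cells were seeded at 600 cells/well together with NanoLuc luciferase and cell-permeant prosubstrate, preincubated 5 h at 37 C/5% CO2, then given compound in DMSO by pintool. Luminescence from viable-cell prosubstrate reduction was read repeatedly over 40 h.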

Experiment [9] in a line: A CellTox Green Cytotoxicity Assay to monitor cytotoxicity in HEK293 cells - 0 hour (AID 1224869). Note: nearly all actives have a fitted effect of over 50% in size. An outline of the steps:
(§3)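 Fluorescence from a DNA-binding dye excluded by viable cells was measured repeatedly in the same HEK293 wells (600 cells/well) during continuous compound exposure at 37 C. Each assay gives one read point: 0, 8, 16, 24, 32 or 40 h.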

Experiment [10] can be described thus: qHTS RealTime-Glo MT Cell Viability Assay in HepG2 cells - 40 hour (AID 1224870). Note: nearly all actives have a fitted effect of over 50% in size. In short, it runs like this: (§4)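 HepG2 cells mixed with RealTime-Glo MT reagents (NanoLuc plus cell-permeant prosubstrate) were seeded at 600 cells/well, incubated 5 h at 37 C/5% CO2, then pinned with compounds in DMSO; nonlytic luminescence tracked viability during 40 h treatment.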

A short description of experiment [11]: A CellTox Green Cytotoxicity Assay to monitor cytotoxicity in HEK293 cells - 40 hour (AID 1224871). Note: nearly all actives have a fitted effect of over 45% in size. An outline of the steps: as §3
The nature of experiment [12]: qHTS RealTime-Glo MT Cell Viability Assay in HEK293 cells - 16 hour (AID 1224872). An outline of the steps: as §2
Experiment [13] can be described thus: qHTS RealTime-Glo MT Cell Viability Assay in HepG2 cells - 8 hour (AID 1224873). Note: nearly all actives have a fitted effect of over 55% in size. In short, it runs like this: as §4
A short description of experiment [14]: qHTS RealTime-Glo MT Cell Viability Assay in HEK293 cells - 40 hour (AID 1224874). Note: nearly all actives have a fitted effect of over 50% in size. Conditions: RealTime-Glo luminescence; max response: stronger effect = lower value. In short, it runs like this: (§5)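 Luminescence, which tracks viable cell number through reduction of the prosubstrate to a NanoLuc substrate, was read over continuous 37 C culture. Cells (600/well) were premixed with reagent and rested 5 h before 23 nL of compound in DMSO was pinned.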

A short description of experiment [15]: A CellTox Green Cytotoxicity Assay to monitor cytotoxicity in HEK293 cells - 24 hour (AID 1224875). Note: nearly all actives have a fitted effect of over 45% in size. In short, it runs like this: as §3
Experiment [16] is described as follows: A CellTox Green Cytotoxicity Assay to monitor cytotoxicity in HepG2 cells - 16 hour (AID 1224876). Note: nearly all actives have a fitted effect of over 45% in size. In short, it runs like this:
(§6)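 Real-time cytotoxicity: fluorescence of a cell-impermeant cyanine dye binding DNA of dead HepG2 cells, measured repeatedly (0–40 h) during compound exposure at 37 C. Cells seeded 600/well with reagent, dosed after 5 h.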

Experiment [17] can be described thus: qHTS RealTime-Glo MT Cell Viability Assay in HepG2 cells - 32 hour (AID 1224877). Note: nearly all actives have a fitted effect of over 55% in size. In short, it runs like this:
as §1

The nature of experiment [18]: A CellTox Green Cytotoxicity Assay to monitor cytotoxicity in HepG2 cells - 40 hour (AID 1224879). Note: nearly all actives have a fitted effect of over 40% in size. An outline of the steps: as §6
Experiment [19] in a line: qHTS RealTime-Glo MT Cell Viability Assay in HEK293 cells - 0 hour (AID 1224880). Note: top concentration of the series differs between compounds; nearly all actives have a fitted effect of over 45% in size. An outline of the steps: as §5
Experiment [20] is described as follows: A CellTox Green Cytotoxicity Assay to monitor cytotoxicity in HepG2 cells - 24 hour (AID 1224878). Note: nearly all actives have a fitted effect of over 45% in size. An outline of the steps:
as §6
% is set by controls: 0 for no effect and ±100 for the full control effect.

Take `CCCCOC(=O)COC(=O)c1ccccc1C(=O)OCCCC`: the Potency result in experiment [1], in experiment [2], in experiment [4], in experiment [5], in experiment [7] and in experiment [8] was “inactive” in each case. Moreover, the Potency result in [9], in experiment [10], in experiment [11], in [12], in experiment [13] and in experiment [15] was “inactive” throughout. In addition, the Potency result in experiment [16], in experiment [17], in experiment [18] and in experiment [19] was “inactive” throughout. The compound was called inactive in experiment [3]. Besides, in experiment [6] (at 92.4 µM (top of the series)), the activity change, positive = activation is 4.38% (inactive) and 0.695% (inactive). Further, in [14], the max response was -1.67% (inactive) and 1.98% (inactive).
Regarding `CCCCOCCOC(C)=O`, the Potency result in experiment [1], in [2], in experiment [4], in experiment [5], in experiment [7] and in experiment [8] was “inactive” in each case. Further, the Potency result in experiment [9], in [10], in experiment [11], in experiment [12], in [15] and in experiment [16] was “inactive” in each case. In addition, the Potency entry in experiment [17], in experiment [20] and in [19] was “inactive” each time. Besides, the call in experiment [3] was inactive. For the same compound, the activity change, positive = activation in [6] (at 92.4 µM (top of the series)) is 1.87% (inactive) and 10.2% (inactive). For the same compound, the max response in experiment [14] is 4.03% (inactive) and 1.95% (inactive).
In the case of `COP(=S)(OC)Oc1ccc(Sc2ccc(OP(=S)(OC)OC)cc2)cc1`, the Potency result in [1], in experiment [2], in experiment [4], in experiment [7], in experiment [8] and in [9] was “inactive” in each case. For the same compound, the Potency result in experiment [10], in experiment [11], in [12], in experiment [15], in experiment [16] and in [17] was “inactive” each time. For the same compound, the Potency result in experiment [20], in experiment [18] and in [19] was “inactive” each time. For the same compound, the compound was classed as inactive in [3]. Moreover, the Potency in [5] is 27.3 µM (active) and inactive. The results for the activity change, positive = activation in experiment [6] (at 42.5 µM (top of the series)) and in [6] (at 92.4 µM (top of the series)) were -3.82% (inactive) and -40% (inactive), respectively. Besides, the max response in [14] is 5.12% (inactive).
In the case of `CCOP(=S)(OCC)OP(=S)(OCC)OCC`, the Potency entry in experiment [1], in experiment [2], in experiment [4], in experiment [5], in experiment [7] and in experiment [8] was “inactive” each time. Besides, the Potency result in experiment [9], in experiment [10], in [11], in experiment [12], in experiment [15] and in experiment [16] was “inactive” each time. Moreover, the Potency entry in experiment [17], in experiment [20], in experiment [18] and in experiment [19] was “inactive” throughout. Also, the compound was classed as inactive in experiment [3]. The activity change, positive = activation in [6] (at 92.4 µM (top of the series)) is -12.2% (inactive) and -0.199% (inactive). Moreover, the max response in experiment [14] is 3.87% (inactive) and 10.7% (inactive).
Turning to `Oc1ccc(Cl)cc1Cl`, the Potency result in experiment [1], in experiment [2], in experiment [4], in experiment [5], in experiment [7] and in [8] was “inactive” each time. For the same compound, the Potency result in [9], in experiment [11], in experiment [12], in experiment [15], in experiment [16] and in experiment [17] was “inactive” throughout. The Potency result in [20] and in experiment [19] was “inactive” throughout. Moreover, the compound was called inactive in experiment [3]. In experiment [6] (at 92.4 µM (top of the series)), the activity change, positive = activation is -0.925% (inactive) and -0.996% (inactive). Moreover, in experiment [14], the max response is 3.11% (inactive).
On to `ClCC(Cl)CCl`, for which the Potency result in experiment [1], in experiment [2], in [4], in experiment [5], in [7] and in experiment [8] was “inactive” each time. In addition, the Potency result in experiment [9], in [10], in experiment [11], in experiment [12], in [13] and in experiment [15] was “inactive” each time. Besides, the Potency result in experiment [16], in experiment [17], in experiment [20] and in experiment [19] was “inactive” throughout. In experiment [3], the result was inactive. In addition, the activity change, positive = activation in experiment [6] (at 92.4 µM (top of the series)) is 8.78% (inactive) and 5.09% (inactive). Further, the max response in [14] is 3.83% (inactive) and -1.84% (inactive).

The record behind these values is PubChem BioAssay (Tox21).
